SMILES strings stand for the structures.

The values that follow come from ChEMBL document CHEMBL1961873, “Compounds: GSK PKIS; Assays: Nanosyn kinase panel” (2012).

For experiment [1], the target named is RAC-alpha serine/threonine-protein kinase (Homo sapiens) (UniProt P31749). The conditions noted are these: at 0.1 µM.
Experiment [2] shares this target. The conditions noted are these: at 1 µM.
In experiment [3] the target is RAC-beta serine/threonine-protein kinase (Homo sapiens) (UniProt P31751). The conditions noted are these: at 0.1 µM.
The target is the same in experiment [4]. The conditions noted are these: at 1 µM.
For experiment [5], the target named is RAC-gamma serine/threonine-protein kinase (Homo sapiens) (UniProt Q9Y243). The conditions noted are these: at 0.1 µM.
Experiment [6] has the same target. The conditions noted are these: at 1 µM.
Experiment [7] deals with G protein-coupled receptor kinase 6 (Homo sapiens) (UniProt P43250). The conditions noted are these: at 0.1 µM.
Experiment [8] shares this target. The conditions noted are these: at 1 µM.
Experiment [9] concerns the target T1, Rhodopsin kinase GRK7 (Homo sapiens) (UniProt Q8WTQ7).
T1 sequence (whole entry): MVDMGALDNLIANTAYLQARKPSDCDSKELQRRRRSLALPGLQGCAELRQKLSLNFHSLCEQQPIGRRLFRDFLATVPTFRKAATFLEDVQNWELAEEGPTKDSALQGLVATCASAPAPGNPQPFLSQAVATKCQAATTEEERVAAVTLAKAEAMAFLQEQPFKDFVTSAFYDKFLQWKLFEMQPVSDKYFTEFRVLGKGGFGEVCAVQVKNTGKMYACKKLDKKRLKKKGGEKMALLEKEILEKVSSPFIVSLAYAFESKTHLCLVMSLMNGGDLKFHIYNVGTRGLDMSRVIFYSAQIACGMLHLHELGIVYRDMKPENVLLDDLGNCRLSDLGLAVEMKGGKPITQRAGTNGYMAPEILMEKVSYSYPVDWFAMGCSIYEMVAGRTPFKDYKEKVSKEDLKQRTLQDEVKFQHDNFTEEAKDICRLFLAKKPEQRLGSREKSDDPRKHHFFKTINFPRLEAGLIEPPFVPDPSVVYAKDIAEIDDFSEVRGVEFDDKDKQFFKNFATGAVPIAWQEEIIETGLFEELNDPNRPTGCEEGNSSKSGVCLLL
The conditions noted are these: at 0.1 µM.

Experiment [10] has as its target T1, Rhodopsin kinase GRK7 (Homo sapiens). The conditions noted are these: at 1 µM.
Experiment [11] deals with Serine/threonine-protein kinase MRCK alpha (Homo sapiens) (UniProt Q5VT25). The conditions noted are these: at 0.1 µM.
Experiment [12] shares this target. The conditions noted are these: at 1 µM.
The target of experiment [13] is Serine/threonine-protein kinase MRCK beta (Homo sapiens) (UniProt Q9Y5S2). The conditions noted are these: at 0.1 µM.
Experiment [14] has the same target. The conditions noted are these: at 1 µM.
Experiment [15] deals with Ribosomal protein S6 kinase alpha-5 (Homo sapiens) (UniProt O75582). The conditions noted are these: at 0.1 µM.
Experiment [16] shares this target. The conditions noted are these: at 1 µM.
In experiment [17] the target is Ribosomal protein S6 kinase alpha-4 (Homo sapiens) (UniProt O75676). The conditions noted are these: at 0.1 µM.
For experiment [18] the target is unchanged. The conditions noted are these: at 1 µM.
For experiment [19], the target named is Ribosomal protein S6 kinase beta-1 (Homo sapiens) (UniProt P23443). The conditions noted are these: at 0.1 µM.
Experiment [20] shares this target. The conditions noted are these: at 1 µM.

Serine/threonine-protein kinase MRCK beta (Homo sapiens), sequence (Q9Y5S2 whole entry): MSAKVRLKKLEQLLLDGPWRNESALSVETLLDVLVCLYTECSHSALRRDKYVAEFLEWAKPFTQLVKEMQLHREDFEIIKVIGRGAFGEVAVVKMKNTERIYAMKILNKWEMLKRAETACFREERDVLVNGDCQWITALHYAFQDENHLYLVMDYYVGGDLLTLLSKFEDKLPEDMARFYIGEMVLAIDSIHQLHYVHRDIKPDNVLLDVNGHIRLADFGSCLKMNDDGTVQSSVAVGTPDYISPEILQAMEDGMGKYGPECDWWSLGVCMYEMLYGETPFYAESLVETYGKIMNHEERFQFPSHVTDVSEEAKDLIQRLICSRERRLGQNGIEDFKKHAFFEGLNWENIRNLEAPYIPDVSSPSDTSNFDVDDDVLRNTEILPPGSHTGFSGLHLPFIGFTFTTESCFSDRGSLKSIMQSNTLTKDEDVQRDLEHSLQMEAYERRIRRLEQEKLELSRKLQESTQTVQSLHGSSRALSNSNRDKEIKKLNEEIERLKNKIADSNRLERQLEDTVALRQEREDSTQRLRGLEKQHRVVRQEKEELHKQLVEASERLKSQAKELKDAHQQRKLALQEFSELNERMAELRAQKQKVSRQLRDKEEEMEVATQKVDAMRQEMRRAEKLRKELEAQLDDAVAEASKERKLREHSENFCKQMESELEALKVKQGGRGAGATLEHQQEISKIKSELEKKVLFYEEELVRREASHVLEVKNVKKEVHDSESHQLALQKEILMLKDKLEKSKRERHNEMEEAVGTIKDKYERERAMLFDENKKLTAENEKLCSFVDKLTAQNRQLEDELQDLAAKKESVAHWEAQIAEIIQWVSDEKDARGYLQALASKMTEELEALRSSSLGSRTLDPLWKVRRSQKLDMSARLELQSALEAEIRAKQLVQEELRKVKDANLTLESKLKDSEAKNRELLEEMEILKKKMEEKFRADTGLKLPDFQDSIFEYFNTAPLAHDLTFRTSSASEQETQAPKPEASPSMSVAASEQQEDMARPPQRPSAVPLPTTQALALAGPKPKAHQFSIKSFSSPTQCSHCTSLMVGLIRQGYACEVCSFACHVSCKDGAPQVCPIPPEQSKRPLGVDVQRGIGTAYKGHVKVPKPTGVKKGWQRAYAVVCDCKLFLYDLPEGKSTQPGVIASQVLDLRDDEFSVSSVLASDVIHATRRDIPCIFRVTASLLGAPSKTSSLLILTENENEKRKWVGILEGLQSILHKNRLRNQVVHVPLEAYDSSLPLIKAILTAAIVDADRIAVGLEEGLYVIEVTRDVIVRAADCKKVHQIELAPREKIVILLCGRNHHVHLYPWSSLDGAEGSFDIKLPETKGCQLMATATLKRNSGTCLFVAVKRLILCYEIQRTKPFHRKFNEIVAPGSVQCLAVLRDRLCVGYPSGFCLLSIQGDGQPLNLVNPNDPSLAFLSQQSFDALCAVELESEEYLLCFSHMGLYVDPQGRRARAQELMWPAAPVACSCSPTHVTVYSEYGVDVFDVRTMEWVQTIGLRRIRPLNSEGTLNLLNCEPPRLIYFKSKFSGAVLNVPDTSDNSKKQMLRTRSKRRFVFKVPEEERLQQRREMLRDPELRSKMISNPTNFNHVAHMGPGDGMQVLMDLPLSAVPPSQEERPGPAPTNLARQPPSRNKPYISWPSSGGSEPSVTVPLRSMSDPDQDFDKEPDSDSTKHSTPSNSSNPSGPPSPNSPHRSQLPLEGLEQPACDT
Ribosomal protein S6 kinase alpha-4 (Homo sapiens), sequence (O75676 whole entry, looked up): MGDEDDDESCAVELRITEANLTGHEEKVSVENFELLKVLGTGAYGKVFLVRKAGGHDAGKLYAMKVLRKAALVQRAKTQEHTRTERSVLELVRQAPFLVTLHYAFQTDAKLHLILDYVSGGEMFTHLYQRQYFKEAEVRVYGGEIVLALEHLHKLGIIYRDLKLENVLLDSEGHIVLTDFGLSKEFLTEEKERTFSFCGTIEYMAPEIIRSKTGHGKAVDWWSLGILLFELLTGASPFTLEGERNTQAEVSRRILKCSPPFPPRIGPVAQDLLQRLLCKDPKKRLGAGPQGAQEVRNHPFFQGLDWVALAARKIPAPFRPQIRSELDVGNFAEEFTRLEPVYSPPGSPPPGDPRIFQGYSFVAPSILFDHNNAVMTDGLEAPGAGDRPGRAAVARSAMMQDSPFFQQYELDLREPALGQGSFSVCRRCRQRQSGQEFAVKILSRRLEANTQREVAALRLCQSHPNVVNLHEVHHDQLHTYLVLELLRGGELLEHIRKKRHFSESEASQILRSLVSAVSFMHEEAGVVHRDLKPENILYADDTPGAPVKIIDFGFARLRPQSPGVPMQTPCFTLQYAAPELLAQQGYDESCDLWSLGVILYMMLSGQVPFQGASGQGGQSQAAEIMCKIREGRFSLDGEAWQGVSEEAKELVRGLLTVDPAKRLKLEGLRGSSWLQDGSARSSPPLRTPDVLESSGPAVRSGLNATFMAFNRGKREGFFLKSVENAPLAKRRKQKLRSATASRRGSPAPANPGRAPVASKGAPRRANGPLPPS
RAC-gamma serine/threonine-protein kinase (Homo sapiens), sequence (Q9Y243 whole entry): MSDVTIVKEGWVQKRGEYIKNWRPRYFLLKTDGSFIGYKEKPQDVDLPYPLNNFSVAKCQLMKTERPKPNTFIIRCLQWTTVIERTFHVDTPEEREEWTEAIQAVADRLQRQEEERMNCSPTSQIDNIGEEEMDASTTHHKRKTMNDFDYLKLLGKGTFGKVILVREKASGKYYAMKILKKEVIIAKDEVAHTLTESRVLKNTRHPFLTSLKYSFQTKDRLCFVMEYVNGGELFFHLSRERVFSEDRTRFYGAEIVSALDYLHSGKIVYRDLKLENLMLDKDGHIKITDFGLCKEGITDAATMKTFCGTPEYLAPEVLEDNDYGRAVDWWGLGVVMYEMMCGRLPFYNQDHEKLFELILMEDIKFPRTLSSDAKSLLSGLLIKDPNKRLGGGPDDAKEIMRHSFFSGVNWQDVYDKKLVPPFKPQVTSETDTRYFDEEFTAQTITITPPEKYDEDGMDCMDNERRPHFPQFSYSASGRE
Ribosomal protein S6 kinase beta-1 (Homo sapiens), sequence (P23443 whole entry, looked up): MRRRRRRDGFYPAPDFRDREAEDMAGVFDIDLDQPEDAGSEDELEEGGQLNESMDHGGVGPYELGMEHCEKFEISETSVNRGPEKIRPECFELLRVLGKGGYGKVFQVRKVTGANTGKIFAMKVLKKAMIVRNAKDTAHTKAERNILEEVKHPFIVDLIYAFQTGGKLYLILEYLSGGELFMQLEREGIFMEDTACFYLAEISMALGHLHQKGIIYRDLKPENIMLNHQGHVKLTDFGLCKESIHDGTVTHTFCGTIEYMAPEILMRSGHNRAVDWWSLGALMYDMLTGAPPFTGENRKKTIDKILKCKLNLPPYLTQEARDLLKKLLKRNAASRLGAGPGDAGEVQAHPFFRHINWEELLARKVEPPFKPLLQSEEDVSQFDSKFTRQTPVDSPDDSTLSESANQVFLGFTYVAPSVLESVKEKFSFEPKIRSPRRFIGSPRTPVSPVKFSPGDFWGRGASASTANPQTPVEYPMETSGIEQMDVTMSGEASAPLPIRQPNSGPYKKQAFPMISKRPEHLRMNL
Ribosomal protein S6 kinase alpha-5 (Homo sapiens), sequence (O75582 whole entry, looked up): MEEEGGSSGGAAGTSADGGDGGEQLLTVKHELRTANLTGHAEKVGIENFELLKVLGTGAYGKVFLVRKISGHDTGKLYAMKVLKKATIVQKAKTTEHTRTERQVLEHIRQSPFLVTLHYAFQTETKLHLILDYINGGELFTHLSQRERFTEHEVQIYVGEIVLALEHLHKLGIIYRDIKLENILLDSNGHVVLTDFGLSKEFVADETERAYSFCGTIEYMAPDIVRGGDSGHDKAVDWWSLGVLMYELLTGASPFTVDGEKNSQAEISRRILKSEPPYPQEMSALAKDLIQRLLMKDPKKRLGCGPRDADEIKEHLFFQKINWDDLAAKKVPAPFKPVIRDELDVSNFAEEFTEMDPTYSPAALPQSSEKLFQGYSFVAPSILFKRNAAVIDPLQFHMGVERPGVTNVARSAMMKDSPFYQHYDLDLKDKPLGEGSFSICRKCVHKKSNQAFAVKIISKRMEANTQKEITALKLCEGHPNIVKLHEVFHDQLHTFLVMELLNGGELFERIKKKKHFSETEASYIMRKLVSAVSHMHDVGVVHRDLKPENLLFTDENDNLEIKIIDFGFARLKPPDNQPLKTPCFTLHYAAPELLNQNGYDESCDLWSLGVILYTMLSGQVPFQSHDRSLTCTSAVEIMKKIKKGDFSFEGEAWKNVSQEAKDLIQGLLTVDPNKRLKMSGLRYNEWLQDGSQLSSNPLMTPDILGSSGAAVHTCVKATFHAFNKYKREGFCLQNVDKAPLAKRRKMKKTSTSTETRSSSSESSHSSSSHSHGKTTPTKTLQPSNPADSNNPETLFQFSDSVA
RAC-beta serine/threonine-protein kinase (Homo sapiens), sequence (P31751 whole entry): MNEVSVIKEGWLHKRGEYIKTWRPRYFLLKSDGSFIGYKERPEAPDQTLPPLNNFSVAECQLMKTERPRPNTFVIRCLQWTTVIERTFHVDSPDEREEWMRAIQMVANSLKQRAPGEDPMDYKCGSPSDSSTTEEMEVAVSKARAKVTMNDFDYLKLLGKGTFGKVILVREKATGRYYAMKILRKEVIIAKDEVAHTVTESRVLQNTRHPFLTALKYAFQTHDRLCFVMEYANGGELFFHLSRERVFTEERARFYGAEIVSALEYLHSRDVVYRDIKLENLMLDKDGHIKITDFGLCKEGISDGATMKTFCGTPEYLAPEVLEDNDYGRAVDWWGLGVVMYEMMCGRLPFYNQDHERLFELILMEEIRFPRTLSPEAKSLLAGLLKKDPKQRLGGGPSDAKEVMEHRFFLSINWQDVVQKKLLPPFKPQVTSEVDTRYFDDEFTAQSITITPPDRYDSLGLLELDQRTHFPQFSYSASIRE

Turning to `C#Cc1cccc(Nc2ncnc3ccc(OCCCCNCCS(C)(=O)=O)cc23)c1`, the inhibition in experiment [1] is -2.83%; in [2], -3.06%; in experiment [3], -0.89%; in experiment [4], -2.09%; in [5], -1.57%; in experiment [6], -0.78%. Also, the inhibition is 7.52% in experiment [7]; 6.6% in experiment [8]; 4.84% in experiment [9]; 8.97% in experiment [10]; -0.05% in experiment [11]; 7.35% in experiment [12]. For the same molecule, the inhibition in experiment [13] turned out to be 0.55%; in experiment [14], 1.44%; in experiment [15] it was 2.74%; in experiment [16], 1.8%; in [17], 3.12%; in [18], 3.4%. The values for the inhibition in experiment [19] and in experiment [20] were 2.59% and 3.29%, respectively.

Take `NS(=O)(=O)c1ccc(N/N=C2\C(=O)Nc3ccc(-c4cnco4)cc32)cc1`: the inhibition in [1] is -3.71%; in experiment [2] it was -3.3%; in experiment [3], -3.63%; in experiment [4], -1.8%; in experiment [5], -3.1%; in [6] it was -0.96%. The inhibition in experiment [7] is -0.25%; in [8], 2.71%; in experiment [9] it was 8.59%; in experiment [10], 7.29%; in experiment [11], 0.37%; in experiment [12], 8.38%. In addition, the inhibition in [13] is 0.26%; in experiment [14] it was 6.65%; in experiment [15] it was -1.59%; in [16], -0.36%; in experiment [17] it was 0.74%; in experiment [18], 3.26%. The inhibition stood at 0.79% in [19] and 6.58% in [20].

In the case of `CS(=O)(=O)CCNCc1ccc(-c2ccc3ncnc(Nc4ccc(OCc5ccccc5)c(Br)c4)c3c2)o1`, the inhibition in experiment [1] is -2.58%; in [2], -2.2%; in experiment [3] it was -3.3%; in experiment [4], -3.04%; in experiment [5] it was -3.44%; in [6] it was -0.54%. The inhibition in experiment [7] was -2.27%; in [8], 2.12%; in experiment [9] it was 10.1%; in experiment [10] it was 0.45%; in [11], -6.6%; in experiment [12] it was -3.23%. For the same molecule, the inhibition in experiment [13] was -0.18%; in experiment [14] it was -0.76%; in experiment [15], 1.16%; in experiment [16] it was -1.75%; in experiment [17] it was 2.02%; in experiment [18] it was 0.82%. Besides, the inhibition stood at 0.95% in experiment [19] and 0.5% in experiment [20].

As to `CNC(=O)c1cncc(/C=C/c2c(C)cccc2C)c1`, the inhibition in [1] was -2.43%; in experiment [2], -2.92%; in [3] it was -3.43%; in [4], -4.29%; in [5] it was -2.01%; in experiment [6], -2.42%. In addition, the inhibition in experiment [7] was 4.6%; in [8], -0.29%; in experiment [9] it was 1.47%; in experiment [10], -7.66%; in experiment [11], 1.09%; in [12], 4.17%. Also, the inhibition is -0.27% in experiment [13]; -0.99% in experiment [14]; -1.22% in experiment [15]; -0.95% in experiment [16]; 1.35% in experiment [17]; 1.5% in experiment [18]. Moreover, the inhibition was found to be 2.04% in experiment [19] and 0.86% in experiment [20].

As for `COc1ccc(-c2ccc3c(NC(=O)C4CC4)n[nH]c3n2)cc1`, the inhibition is -0.03% in experiment [1]; 0.55% in experiment [2]; 0.33% in experiment [3]; 0.37% in [4]; 3.49% in experiment [5]; 0.37% in experiment [6]. Also, the inhibition in [7] came out at 5.32%; in experiment [8], 9.55%; in experiment [9], 2.9%; in [10], 10.4%; in experiment [11], 0.51%; in experiment [12] it was 3.19%. Besides, the inhibition was -0.1% in [13]; 0.25% in experiment [14]; 1.32% in experiment [15]; 2.82% in experiment [16]; 2.27% in experiment [17]; 2.9% in experiment [18]. Also, the inhibition in experiment [19] came to 0.22%; in [20] it was 0.21%.

Turning to `Nc1nccc(-c2c(-c3ccc(F)cc3)ncn2C2CCC(O)CC2)n1` (stereo not given), the inhibition in experiment [1] was -1.5%; in experiment [2] it was -1.14%; in experiment [3], -2.08%; in [4], -1.44%; in experiment [5] it was -1.82%; in [6], 0.5%. The inhibition in experiment [7] was 1.78%; in experiment [8], -1.92%; in [9], -3.24%; in experiment [10], -1.89%; in [11], -0.25%; in [12], -0.81%. The inhibition was 0.88% in experiment [13]; 0.56% in experiment [14]; -1.03% in experiment [15]; -0.24% in experiment [16]; -1.62% in experiment [17]; -0.73% in experiment [18]. The inhibition in experiment [19] is -1.59%; in experiment [20], -1.84%.

Turning to `Fc1ccc(-c2ncn(CCCN3CCOCC3)c2-c2ccncc2)cc1`, the inhibition was 0.28% in experiment [1]; -0.27% in experiment [2]; 0.74% in experiment [3]; 0.26% in [4]; -0.68% in [5]; 1.2% in [6]. Moreover, the inhibition is -3.25% in experiment [7]; -1.04% in experiment [8]; -1.98% in experiment [9]; 3.1% in [10]; 1.19% in [11]; 1.33% in experiment [12]. Also, the inhibition was 0.96% in [13]; 2.08% in experiment [14]; 0.01% in experiment [15]; -0.79% in experiment [16]; 0.3% in experiment [17]; 0.33% in [18]. Further, the inhibition in [19] was 0.29%; in [20], -0.43%.

What is called inhibition is the drop in the measured response relative to a control, in per cent.
